# Measured values reported in PubChem BioAssay (Tox21).
# Inconclusive results are not listed. Where a call stands in place of a potency, no number is given. The source made the active and inactive calls. The call rests on the fitted dose curve; in most records, active means well fitted activation curve with a large enough effect in the signal ratio in the repeat runs (not every such curve was filed as active); inconclusive means weak or mixed curves; inactive means flat fitted curve, though single readings scatter; the % refers to the signal ratio.
# Assay: qHTS assay to identify small molecule agonists of H2AX (AID 1224845)
# Settings: CHO-K1 phospho-H2AX Ser139 HTRF, 3 h; series mostly up to 154 µM
# Description: National Center for Advancing Translational Sciences [NCATS]
# NIH Chemical Genomics Center [NCGC]
# U.S. Environmental Protection Agency [EPA]
# National Institutes of Environmental Health Sciences [NIEHS]
# National Toxicology Program [NTP]
# U.S. Food and Drug Administration [FDA]
# HTRF phospho-H2AX (Ser139) assay (Cisbio Bioassays, US) enables the quantitative detection of the histone variant H2AX when phosphorylated on serine 139. When double-stranded DNA breaks, either by ionizing radiation or endogenous physiological processes, H2AX becomes phosphorylated at Ser139. This phospho-Ser139 serves as a sensitive biomarker for the detection of such breaks, localizing the site of DNA repair. So, HTRF phospho-H2AX Ser139 is a pertinent assay to study genome stability, the cell cycle, DNA repair, and it serves as a biomarker for cancer, and to understand aging. Wild type CHO-K1 cells were used to identify the inducers of Phospho-H2AX Ser 139 from the Tox21 10K compound collections.
# Tox21 Assay Protocol Summary:
# The CHO-K1 cells suspended in culture medium containing 10% FBS were dispensed at 1000 cells/ 3 ul/well in 1536-well white wall/solid bottom plates (Greiner Bio-One North America, NC) using a Multidrop Combi (Thermo Fisher Scientific Inc., Waltham, MA). After the assay plates were incubated at 37C overnight, 23 nl of compounds at 15 concentrations (from 5-48 columns) or positive control (from 1 to 4 columns) were transferred to the assay plates using a Pintool station (Wako, San Diego, CA) into each well resulting in a final DMSO concentration of 0.76%. After 3hr incubation at 37C, 1 uL/well Supplemented Lysis buffer (diluted 100 fold blocking reagent in lysis buffer) (HTRF Phospho-H2A.X (S139) Assay kit from Cisbio US Inc., Bedford, MA) was added using a Flying Reagent Dispenser (FRD) (Aurora Discovery, CA). After 10sec spin at 1000 rpm in a plate centrifuge, the assay plates were incubated at room temperature for 30 min. Then followed by the addition of 1 uL/well detection buffer (containing a mixture of two antibodies, one labeled with cryptate, Anti pH2AX (S139)-K and another labeled with d2, Anti H2AX-d2) using FRD. After incubation at room temperature for 24 hr, the time resolved fluorescence at excitation 320 nm and emissions at 665 nm and 620 nm was measured using an Envision plate reader (PerkinElmer, Waltham, MA).
# Potency means the concentration at half of the fitted maximal effect.
Structure (SMILES),Potency,activation (H2AX phosphorylation)
COc1cc(C(=O)NS(=O)(=O)c2ccccc2C)ccc1Cc1cn(C)c2ccc(NC(=O)OC3CCCC3)cc12,inactive,–
CC(C)CCOCCC(C)C,inactive,–
COc1ccc(C#N)cc1,inactive,–
CC(=O)OC1CCCCC1,inactive,–
CC(=O)Oc1ccc(C2(c3ccc(OC(C)=O)cc3)Oc3ccccc3NC2=O)cc1,inactive,–
COc1cccc(O)c1,inactive,–
OCCCS,inactive,–
COCC(=O)O[C@]1(CCN(C)CCCc2nc3ccccc3[nH]2)CCc2cc(F)ccc2[C@@H]1C(C)C,49.2 µM (active),–
CCc1cccc(C)c1,inactive,–
CC1CNCC(C)O1 (stereo not given),inactive,–
CCC1CCCCC1,inactive,–
CC1(C)C(=O)N(Br)C(=O)N1Br,inactive,–
CCN1CCN(c2cc(-c3ccc(F)cc3)c3c(n2)CCCCCC3)CC1,–,3.44% [at 31.6 µM] (inactive)
CCCCCCS,inactive,–
CCCCN(C)C,inactive,–
CCOC(=O)C1=C(C)NC(C)=C(C(=O)OCC)C1c1ccccc1/C=C/C(=O)OC(C)(C)C,inactive,–
CC(C)(C)c1cc(/C=C2\SC(=N)NC2=O)cc(C(C)(C)C)c1O,inactive,–
O=C1OC(=O)c2ccc3c4c(ccc1c24)C(=O)OC3=O,inactive,–
O=C(Nc1ccc(Cl)c(Cl)c1)c1cc(Cl)cc(Cl)c1O,inactive,–
C[C@@H]1CC[C@H]2C(C)(C)[C@H]3C[C@@]12CC[C@@]3(C)O,inactive,–

Structure (SMILES),Potency,activation (H2AX phosphorylation)
O=C[C@H](O)[C@H](O)[C@H](O)CO,inactive,–
CC(C)N=C(N)/N=C(\N)Nc1ccc(Cl)cc1,inactive,–
C[C@H]1O[C@@H](O[C@H]2[C@@H](O)C[C@H](O[C@H]3[C@@H](O)C[C@H](O[C@H]4CC[C@@]5(C)[C@H](CC[C@@H]6[C@@H]5C[C@@H](O)[C@]5(C)[C@@H](C7=CC(=O)OC7)CC[C@]65O)C4)O[C@@H]3C)O[C@@H]2C)C[C@H](O)[C@@H]1O,inactive,–
Cc1c(C(=O)O)cccc1[N+](=O)[O-],inactive,–
CCC(C)C(=O)OC (stereo not given),inactive,–
CCCCCCCCCCCCCCCC,inactive,–
SCCCCCCCCS,inactive,–
COc1cccc(OC)c1O,inactive,–
Oc1c(Br)cc(Br)c2cccnc12,55.2 µM (active),–
Clc1nc2ccccc2s1,inactive,–
O=S(O)O,–,-2.47% [at 31.6 µM] (inactive)
CCCC(=O)OCC(COC(=O)CCC)OC(=O)CCC,inactive,–
CCOCN(C(=O)CS(=O)(=O)O)c1c(C)cccc1CC,inactive,–
CCCCCCCCCCCCCc1ccccc1,inactive,–
CCN(CC)CCCN(c1ccccc1)C1Cc2ccccc2C1,inactive,–
CC(=O)C=O,inactive,–
CC1=CCC(=O)O1,inactive,–
CC(C)OC(=O)c1cc(C(=O)OC(C)C)cc([N+](=O)[O-])c1,inactive,–
CS(C)(=O)=O,inactive,–
CCCCCCCCCC(=O)N(C)C,inactive,–
